Laboratory results taken from the supplement of paper PMC11732987, “Enantioselective OTUD7B fragment discovery through chemoproteomics screening and high-throughput optimisation” (Communications Chemistry, 2025).
A number with no mark means an inactive call.

Columns and labels:
Experiment in all cases: log2 ratio of Biotin-Ahx-Ub-VS probe labelling (fragment/DMSO); higher = less target engagement (more negative = stronger competition), active = hit call of the paper (q ≤ 0.05, log2 ratio ≤ -1)
Details in all cases: compound concentration: 200 uM; treatment time: 3 h
USP19 = biological target: T1, USP19 (UniProt O94966)
T1 sequence (whole entry): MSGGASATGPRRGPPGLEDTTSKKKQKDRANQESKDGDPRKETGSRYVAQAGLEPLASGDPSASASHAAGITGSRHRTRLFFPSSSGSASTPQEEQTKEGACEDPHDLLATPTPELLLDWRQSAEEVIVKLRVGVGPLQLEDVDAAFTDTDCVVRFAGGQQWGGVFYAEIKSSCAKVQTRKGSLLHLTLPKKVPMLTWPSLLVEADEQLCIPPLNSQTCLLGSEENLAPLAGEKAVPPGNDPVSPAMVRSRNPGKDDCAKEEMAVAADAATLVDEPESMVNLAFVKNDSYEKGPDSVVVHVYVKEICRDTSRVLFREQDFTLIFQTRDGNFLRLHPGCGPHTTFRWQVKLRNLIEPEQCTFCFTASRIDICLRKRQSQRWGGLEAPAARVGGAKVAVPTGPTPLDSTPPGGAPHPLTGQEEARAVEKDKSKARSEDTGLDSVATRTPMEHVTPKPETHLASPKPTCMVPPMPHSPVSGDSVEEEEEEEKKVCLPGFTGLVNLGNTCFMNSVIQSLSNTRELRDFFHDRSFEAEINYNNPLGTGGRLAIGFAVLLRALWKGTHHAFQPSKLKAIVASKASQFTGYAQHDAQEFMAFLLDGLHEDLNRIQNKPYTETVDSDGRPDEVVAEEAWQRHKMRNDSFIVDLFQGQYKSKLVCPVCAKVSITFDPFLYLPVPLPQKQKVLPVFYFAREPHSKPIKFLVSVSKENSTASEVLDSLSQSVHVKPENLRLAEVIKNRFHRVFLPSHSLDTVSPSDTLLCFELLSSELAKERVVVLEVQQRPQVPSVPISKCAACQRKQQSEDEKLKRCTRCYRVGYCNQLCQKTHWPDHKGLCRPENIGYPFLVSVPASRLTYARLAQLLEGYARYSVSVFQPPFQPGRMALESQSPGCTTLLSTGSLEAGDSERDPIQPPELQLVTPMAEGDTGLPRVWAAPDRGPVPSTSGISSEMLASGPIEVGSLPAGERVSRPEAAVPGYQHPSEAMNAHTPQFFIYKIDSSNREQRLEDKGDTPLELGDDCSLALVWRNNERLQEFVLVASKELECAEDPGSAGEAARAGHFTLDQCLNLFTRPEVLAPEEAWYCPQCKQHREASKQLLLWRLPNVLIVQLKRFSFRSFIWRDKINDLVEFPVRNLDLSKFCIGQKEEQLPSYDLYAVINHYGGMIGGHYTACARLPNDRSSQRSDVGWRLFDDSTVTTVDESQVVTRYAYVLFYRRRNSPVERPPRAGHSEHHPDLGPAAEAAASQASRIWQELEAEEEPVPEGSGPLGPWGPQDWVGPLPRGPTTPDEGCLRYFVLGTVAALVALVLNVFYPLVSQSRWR
Outline: (§1)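 HEK293T lysate in Tris/CHAPS/IGEPAL buffer with protease inhibitors (495 µg per sample) was given fragment at 200 µM or vehicle for 3 h, in triplicate. It then received Biotin-Ahx-Ub-VS at 0.5 µM final for 1 h. Labelled DUBs were NeutrAvidin-enriched, digested with LysC and trypsin, and run by diaPASEF LC-MS/MS. Values are average log2 fragment/vehicle ratios by unpaired t-test on global-median-normalised Spectronaut quantities of proteins with ≥2 unique peptides.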

USP22 = biological target: T2, USP22 (UniProt Q9UPT9)
T2 sequence (whole entry): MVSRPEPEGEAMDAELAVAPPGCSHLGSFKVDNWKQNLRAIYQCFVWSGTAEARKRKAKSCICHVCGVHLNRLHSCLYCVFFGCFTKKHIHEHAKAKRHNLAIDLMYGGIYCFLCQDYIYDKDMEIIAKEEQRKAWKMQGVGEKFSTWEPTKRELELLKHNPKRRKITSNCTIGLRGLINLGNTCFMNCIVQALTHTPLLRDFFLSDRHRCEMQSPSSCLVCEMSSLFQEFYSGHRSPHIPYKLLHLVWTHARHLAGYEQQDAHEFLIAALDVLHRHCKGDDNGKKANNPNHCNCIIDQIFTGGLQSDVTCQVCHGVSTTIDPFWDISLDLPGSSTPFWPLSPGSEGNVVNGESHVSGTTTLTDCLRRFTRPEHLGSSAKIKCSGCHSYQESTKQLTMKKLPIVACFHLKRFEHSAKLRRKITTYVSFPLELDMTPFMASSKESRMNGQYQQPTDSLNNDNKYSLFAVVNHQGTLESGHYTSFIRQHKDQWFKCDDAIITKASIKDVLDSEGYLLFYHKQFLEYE
Outline: as §1

USP24 = USP24 (UniProt Q9UPU5)
Outline: as §1

USP25 = biological target: T3, USP25 (UniProt Q9UHP3)
T3 sequence (whole entry): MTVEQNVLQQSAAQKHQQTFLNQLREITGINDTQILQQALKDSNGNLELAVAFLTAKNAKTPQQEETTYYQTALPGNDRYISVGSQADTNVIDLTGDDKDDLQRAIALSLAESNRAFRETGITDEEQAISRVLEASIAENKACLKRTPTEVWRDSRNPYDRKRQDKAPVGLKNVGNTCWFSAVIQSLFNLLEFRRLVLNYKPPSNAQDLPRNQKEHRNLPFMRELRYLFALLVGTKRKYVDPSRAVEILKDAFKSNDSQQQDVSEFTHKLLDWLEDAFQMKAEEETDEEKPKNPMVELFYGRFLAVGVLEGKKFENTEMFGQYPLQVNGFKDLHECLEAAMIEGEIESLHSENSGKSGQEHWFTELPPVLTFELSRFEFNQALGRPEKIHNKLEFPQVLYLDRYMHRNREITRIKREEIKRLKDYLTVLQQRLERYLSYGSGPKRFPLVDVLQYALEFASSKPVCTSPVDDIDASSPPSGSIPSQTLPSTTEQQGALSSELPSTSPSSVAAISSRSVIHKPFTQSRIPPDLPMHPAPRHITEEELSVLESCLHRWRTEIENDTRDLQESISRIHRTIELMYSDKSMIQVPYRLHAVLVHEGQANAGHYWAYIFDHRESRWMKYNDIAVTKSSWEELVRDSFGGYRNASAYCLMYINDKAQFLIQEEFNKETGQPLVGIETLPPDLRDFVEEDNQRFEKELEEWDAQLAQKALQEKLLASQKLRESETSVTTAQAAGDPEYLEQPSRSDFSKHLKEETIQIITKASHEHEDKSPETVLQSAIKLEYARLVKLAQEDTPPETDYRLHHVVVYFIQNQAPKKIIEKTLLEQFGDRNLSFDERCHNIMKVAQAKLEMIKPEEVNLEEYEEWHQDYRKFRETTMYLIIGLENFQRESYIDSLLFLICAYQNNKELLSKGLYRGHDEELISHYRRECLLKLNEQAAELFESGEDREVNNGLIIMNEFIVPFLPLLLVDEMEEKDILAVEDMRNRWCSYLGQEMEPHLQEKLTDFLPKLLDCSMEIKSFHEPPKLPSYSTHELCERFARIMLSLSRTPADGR
Outline: as §1

USP28 = biological target: T4, USP28 (UniProt Q96RU2)
T4 sequence (whole entry): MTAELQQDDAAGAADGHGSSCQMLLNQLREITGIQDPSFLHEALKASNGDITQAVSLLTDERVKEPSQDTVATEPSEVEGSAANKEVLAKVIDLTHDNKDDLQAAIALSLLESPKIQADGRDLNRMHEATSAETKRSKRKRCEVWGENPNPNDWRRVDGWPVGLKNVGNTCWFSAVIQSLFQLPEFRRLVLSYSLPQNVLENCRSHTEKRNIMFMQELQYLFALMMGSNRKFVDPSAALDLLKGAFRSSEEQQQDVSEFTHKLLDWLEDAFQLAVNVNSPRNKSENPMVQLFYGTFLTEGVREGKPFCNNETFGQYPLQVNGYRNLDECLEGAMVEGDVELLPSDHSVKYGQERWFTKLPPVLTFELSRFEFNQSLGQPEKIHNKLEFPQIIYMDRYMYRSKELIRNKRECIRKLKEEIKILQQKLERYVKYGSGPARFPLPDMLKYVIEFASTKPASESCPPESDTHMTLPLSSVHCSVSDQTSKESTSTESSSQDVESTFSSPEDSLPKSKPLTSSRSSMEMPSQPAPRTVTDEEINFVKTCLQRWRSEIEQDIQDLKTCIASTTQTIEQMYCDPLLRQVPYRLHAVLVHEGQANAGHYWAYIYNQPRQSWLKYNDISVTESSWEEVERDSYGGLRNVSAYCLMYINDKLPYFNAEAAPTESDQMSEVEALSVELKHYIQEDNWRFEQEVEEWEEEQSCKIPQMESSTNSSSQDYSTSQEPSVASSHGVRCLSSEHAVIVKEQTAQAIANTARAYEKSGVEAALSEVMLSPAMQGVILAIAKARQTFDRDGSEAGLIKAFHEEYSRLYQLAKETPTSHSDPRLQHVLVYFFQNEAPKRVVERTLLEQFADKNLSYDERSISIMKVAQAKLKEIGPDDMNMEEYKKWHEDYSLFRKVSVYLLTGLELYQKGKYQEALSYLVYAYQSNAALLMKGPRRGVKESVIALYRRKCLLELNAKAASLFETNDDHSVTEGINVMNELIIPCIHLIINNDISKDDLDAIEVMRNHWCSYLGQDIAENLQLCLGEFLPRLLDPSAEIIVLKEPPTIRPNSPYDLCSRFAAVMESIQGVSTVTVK
Outline: as §1

USP24, sequence (Q9UPU5 whole entry): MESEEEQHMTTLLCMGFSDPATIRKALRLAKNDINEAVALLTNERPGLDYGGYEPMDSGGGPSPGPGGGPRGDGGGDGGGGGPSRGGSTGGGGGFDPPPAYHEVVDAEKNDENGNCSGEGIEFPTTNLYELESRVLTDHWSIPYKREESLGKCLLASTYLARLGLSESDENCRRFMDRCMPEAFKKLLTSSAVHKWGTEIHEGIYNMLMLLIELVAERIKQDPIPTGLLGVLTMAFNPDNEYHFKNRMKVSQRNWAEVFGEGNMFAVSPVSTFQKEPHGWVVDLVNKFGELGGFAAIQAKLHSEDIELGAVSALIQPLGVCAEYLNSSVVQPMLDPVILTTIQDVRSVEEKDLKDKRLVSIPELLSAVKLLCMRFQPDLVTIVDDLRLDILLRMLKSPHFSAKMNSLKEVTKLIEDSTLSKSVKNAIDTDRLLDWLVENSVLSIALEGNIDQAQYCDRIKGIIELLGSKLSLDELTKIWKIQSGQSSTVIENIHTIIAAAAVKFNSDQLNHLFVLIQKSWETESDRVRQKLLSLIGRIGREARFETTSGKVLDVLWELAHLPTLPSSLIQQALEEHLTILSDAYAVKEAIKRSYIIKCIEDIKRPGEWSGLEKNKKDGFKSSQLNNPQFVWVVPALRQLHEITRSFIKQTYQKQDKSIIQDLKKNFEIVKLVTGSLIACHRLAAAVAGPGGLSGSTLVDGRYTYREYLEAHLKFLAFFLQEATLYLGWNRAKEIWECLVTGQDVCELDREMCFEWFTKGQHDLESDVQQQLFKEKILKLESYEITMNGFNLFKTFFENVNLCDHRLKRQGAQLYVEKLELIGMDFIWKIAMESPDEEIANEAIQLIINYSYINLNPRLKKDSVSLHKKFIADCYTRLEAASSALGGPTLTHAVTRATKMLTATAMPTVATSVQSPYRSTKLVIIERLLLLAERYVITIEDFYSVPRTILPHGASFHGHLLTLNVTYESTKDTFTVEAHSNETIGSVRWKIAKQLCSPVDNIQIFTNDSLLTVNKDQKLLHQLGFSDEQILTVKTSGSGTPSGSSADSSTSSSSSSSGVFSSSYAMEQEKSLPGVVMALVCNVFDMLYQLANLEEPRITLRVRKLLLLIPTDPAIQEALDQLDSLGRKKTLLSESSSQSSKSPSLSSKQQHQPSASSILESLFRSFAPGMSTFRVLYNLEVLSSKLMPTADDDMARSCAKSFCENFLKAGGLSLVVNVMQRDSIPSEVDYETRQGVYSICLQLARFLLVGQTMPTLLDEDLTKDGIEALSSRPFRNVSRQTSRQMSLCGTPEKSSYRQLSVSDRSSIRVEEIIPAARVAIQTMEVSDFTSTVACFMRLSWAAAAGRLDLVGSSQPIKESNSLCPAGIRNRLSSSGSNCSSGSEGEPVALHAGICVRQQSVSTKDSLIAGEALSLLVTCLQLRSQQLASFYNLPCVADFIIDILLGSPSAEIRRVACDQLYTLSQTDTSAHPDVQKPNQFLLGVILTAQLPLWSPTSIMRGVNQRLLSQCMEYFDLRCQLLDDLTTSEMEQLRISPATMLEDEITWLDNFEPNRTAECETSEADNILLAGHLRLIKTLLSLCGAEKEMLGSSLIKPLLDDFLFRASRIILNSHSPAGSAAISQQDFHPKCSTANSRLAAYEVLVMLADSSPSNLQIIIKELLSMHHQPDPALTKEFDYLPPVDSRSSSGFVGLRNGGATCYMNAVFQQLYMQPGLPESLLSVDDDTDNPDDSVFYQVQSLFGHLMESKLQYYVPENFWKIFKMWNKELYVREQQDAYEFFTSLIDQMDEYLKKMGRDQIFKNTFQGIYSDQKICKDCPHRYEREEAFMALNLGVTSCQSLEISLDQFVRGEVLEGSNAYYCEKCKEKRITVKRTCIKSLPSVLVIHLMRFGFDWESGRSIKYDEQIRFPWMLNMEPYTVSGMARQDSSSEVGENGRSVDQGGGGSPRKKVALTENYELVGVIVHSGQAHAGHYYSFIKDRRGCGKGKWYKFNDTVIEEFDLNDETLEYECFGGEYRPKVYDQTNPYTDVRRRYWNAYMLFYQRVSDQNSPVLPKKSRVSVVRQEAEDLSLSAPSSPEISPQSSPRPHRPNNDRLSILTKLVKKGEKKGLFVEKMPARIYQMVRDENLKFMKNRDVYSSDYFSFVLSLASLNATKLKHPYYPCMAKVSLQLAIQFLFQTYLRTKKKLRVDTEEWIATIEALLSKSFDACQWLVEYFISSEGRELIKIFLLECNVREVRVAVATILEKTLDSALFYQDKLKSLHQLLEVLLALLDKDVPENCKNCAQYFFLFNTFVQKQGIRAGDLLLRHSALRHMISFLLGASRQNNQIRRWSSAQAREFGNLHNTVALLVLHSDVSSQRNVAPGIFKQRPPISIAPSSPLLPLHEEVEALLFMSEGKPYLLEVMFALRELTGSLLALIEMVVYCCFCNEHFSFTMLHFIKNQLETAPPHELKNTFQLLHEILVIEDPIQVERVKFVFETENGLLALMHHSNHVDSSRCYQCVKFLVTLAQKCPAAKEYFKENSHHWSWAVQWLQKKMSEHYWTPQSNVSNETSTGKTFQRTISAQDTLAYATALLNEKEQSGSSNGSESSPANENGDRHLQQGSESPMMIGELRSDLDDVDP

With `Cc1n[nH]c2c1CN(C(=O)CCl)CC2` the “log2 ratio of Biotin-Ahx-Ub-VS probe labelling” value (“log2 ratio” below) (USP19) was -1.23 (active), the “log2 ratio” value (USP22) was -0.846 and the “log2 ratio” value (USP24) was -1.26 (active). For the same molecule, the “log2 ratio” value (USP25) was -0.783 and the “log2 ratio” value (USP28) was -1.29 (active).
